# According to PubChem BioAssay AID1159580 (chemical genetic matrix, 2015):
# Several values for one entry are separate records, joined by “and”; a condition that tells them apart may be missing. Equal entries are not always repeated. Screen size: about 5,500 compounds; about 2,000 (36%) were called active. Another 18% or so got no clear call; they are omitted. Rule as the data show it: active = normalized growth mostly below about 0.91 (no sharp cut-off); inconclusive = no clear call, values can overlap the other calls; inactive = mostly above about 0.92. This is one part of the list.
# Test: chemical genetic growth profiling, strain panel (AID 1159580);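 also: tested at 20 µM; growth read once vehicle control cultures reached saturation at 30 °C; 1 = growth at the plate median or of vehicle wells; lower values mean less growth of the strain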
# Conditions: growth OD
smiles,measurement,setting,value
CNc1ccccc1C(=O)O,normalized growth,"S. cerevisiae deletion strains, locus YBR021W, strain FUR4, stronger effect = lower value",0.955 (inactive)
same,normalized growth,"S. cerevisiae deletion strains, locus YBR229C, strain ROT2, stronger effect = lower value",1 (inactive)
same,normalized growth,"S. cerevisiae deletion strains, locus YCL029C, strain bik1, stronger effect = lower value",1.01 (inactive)
same,normalized growth,"S. cerevisiae deletion strains, locus YDL035C, strain GPR1, stronger effect = lower value",1.02 (inactive)
same,normalized growth,"S. cerevisiae deletion strains, locus YDL074C, strain BRE1, stronger effect = lower value",1.03 (inactive)
same,normalized growth,"S. cerevisiae deletion strains, locus YDL101C, strain DUN1, stronger effect = lower value",1.02 (inactive)
same,normalized growth,"S. cerevisiae deletion strains, locus YDL185W, strain tfp1, stronger effect = lower value",1 (inactive)
same,normalized growth,"S. cerevisiae deletion strains, locus YDL192W, strain arf1, stronger effect = lower value",0.996 (inactive)
same,normalized growth,"S. cerevisiae deletion strains, locus YDR101C, strain arx1, stronger effect = lower value",1 (inactive)
same,normalized growth,"S. cerevisiae deletion strains, locus YDR150W, strain NUM1, stronger effect = lower value",0.997 (inactive)
same,normalized growth,"S. cerevisiae deletion strains, locus YDR162C, strain NBP2, stronger effect = lower value",1.05 (inactive)
same,normalized growth,"S. cerevisiae deletion strains, locus YDR318W, strain mcm21, stronger effect = lower value",0.998 (inactive)
same,normalized growth,"S. cerevisiae deletion strains, locus YDR388W, stronger effect = lower value",1 (inactive)
same,normalized growth,"S. cerevisiae deletion strains, locus YDR502C, strain sam2, stronger effect = lower value",1.02 (inactive)
same,normalized growth,"S. cerevisiae deletion strains, locus YEL061C, strain CIN8, stronger effect = lower value",1 (inactive)
same,normalized growth,"S. cerevisiae deletion strains, locus YER110C, stronger effect = lower value",1.02 (inactive)
same,normalized growth,"S. cerevisiae deletion strains, locus YER155C, strain BEM2, stronger effect = lower value",0.973 (inactive)
same,normalized growth,"S. cerevisiae deletion strains, locus YER167W, strain BCK2, stronger effect = lower value",1 (inactive)
same,normalized growth,"S. cerevisiae deletion strains, locus YGL078C, strain dbp3, stronger effect = lower value",0.981 (inactive)
same,normalized growth,"S. cerevisiae deletion strains, locus YGL086W, strain mad1, stronger effect = lower value",0.989 (inactive)
same,normalized growth,"S. cerevisiae deletion strains, locus YGL248W, strain PDE1, stronger effect = lower value",1.03 (inactive)
same,normalized growth,"S. cerevisiae deletion strains, locus YGR135W, strain pre9, stronger effect = lower value",1 (inactive)
same,normalized growth,"S. cerevisiae deletion strains, locus YGR229C, strain SMI1, stronger effect = lower value",1 (inactive)
same,normalized growth,"S. cerevisiae deletion strains, locus YGR252W, strain gcn5, stronger effect = lower value",1.02 (inactive)
same,normalized growth,"S. cerevisiae deletion strains, locus YHR030C, strain SLT2, stronger effect = lower value",1.01 (inactive) and 0.862 (inactive)
same,normalized growth,"S. cerevisiae deletion strains, locus YHR079C, strain IRE1 (second series), stronger effect = lower value",0.986 (inactive)
same,normalized growth,"S. cerevisiae deletion strains, locus YHR079C, strain IRE1, stronger effect = lower value",0.873 (inactive)
same,normalized growth,"S. cerevisiae deletion strains, locus YHR094C, strain hxt1, stronger effect = lower value",1 (inactive)
same,normalized growth,"S. cerevisiae deletion strains, locus YHR129C, strain ARP1, stronger effect = lower value",1.01 (inactive)
same,normalized growth,"S. cerevisiae deletion strains, locus YHR200W, strain rpn10, stronger effect = lower value",1.01 (inactive)
same,normalized growth,"S. cerevisiae deletion strains, locus YIL066C, strain RNR3, stronger effect = lower value",1.04 (inactive)
same,normalized growth,"S. cerevisiae deletion strains, locus YIL073C, strain SPO22, stronger effect = lower value",1.09 (inactive)
same,normalized growth,"S. cerevisiae deletion strains, locus YIL125W, strain kgd1, stronger effect = lower value",0.969 (inactive)
same,normalized growth,"S. cerevisiae deletion strains, locus YIR030C, strain dcg1, stronger effect = lower value",1.01 (inactive)
same,normalized growth,"S. cerevisiae deletion strains, locus YJL095W, strain BCK1, stronger effect = lower value",1.05 (inactive) and 0.875 (active)
same,normalized growth,"S. cerevisiae deletion strains, locus YJL134W, strain LCB3, stronger effect = lower value",1 (inactive)
same,normalized growth,"S. cerevisiae deletion strains, locus YJL168C, strain set2, stronger effect = lower value",0.996 (inactive)
same,normalized growth,"S. cerevisiae deletion strains, locus YJL187C, strain SWE1 (second series), stronger effect = lower value",1.02 (inactive)
same,normalized growth,"S. cerevisiae deletion strains, locus YJR043C, strain POL32, stronger effect = lower value",1.01 (inactive)
same,normalized growth,"S. cerevisiae deletion strains, locus YJR066W, strain TOR1, stronger effect = lower value",0.842 (inactive)
same,normalized growth,"S. cerevisiae deletion strains, locus YKL009W, strain mrt4, stronger effect = lower value",0.972 (inactive)
same,normalized growth,"S. cerevisiae deletion strains, locus YKL068W, stronger effect = lower value",0.967 (inactive)
same,normalized growth,"S. cerevisiae deletion strains, locus YKL085W, strain MDH1 (second series), stronger effect = lower value",0.985 (inactive)
same,normalized growth,"S. cerevisiae deletion strains, locus YKL085W, strain MDH1, stronger effect = lower value",0.985 (inactive)
same,normalized growth,"S. cerevisiae deletion strains, locus YKR001C, strain vps1, stronger effect = lower value",1 (inactive)
same,normalized growth,"S. cerevisiae deletion strains, locus YLR039C, strain RIC1, stronger effect = lower value",1.03 (inactive)
same,normalized growth,"S. cerevisiae deletion strains, locus YLR058C, strain SHM2, stronger effect = lower value",1.02 (inactive)
same,normalized growth,"S. cerevisiae deletion strains, locus YLR102C, strain apc9, stronger effect = lower value",1 (inactive)
same,normalized growth,"S. cerevisiae deletion strains, locus YLR113W, strain HOG1, stronger effect = lower value",0.78 (active)
same,normalized growth,"S. cerevisiae deletion strains, locus YLR262C, strain YPT6, stronger effect = lower value",1.06 (inactive)
same,normalized growth,"S. cerevisiae deletion strains, locus YLR268W, strain sec22, stronger effect = lower value",0.993 (inactive)
same,normalized growth,"S. cerevisiae deletion strains, locus YLR330W, strain CHS5, stronger effect = lower value",1.02 (inactive)
same,normalized growth,"S. cerevisiae deletion strains, locus YLR342W, strain FKS1 (second series), stronger effect = lower value",1.02 (inactive)
same,normalized growth,"S. cerevisiae deletion strains, locus YLR371W, strain rom2, stronger effect = lower value",0.995 (inactive)
same,normalized growth,"S. cerevisiae deletion strains, locus YLR418C, strain cdc73, stronger effect = lower value",1.08 (inactive)
same,normalized growth,"S. cerevisiae deletion strains, locus YML016C, strain PPZ1, stronger effect = lower value",1.01 (inactive)
same,normalized growth,"S. cerevisiae deletion strains, locus YML032C, strain rad52, stronger effect = lower value",1.02 (inactive)
same,normalized growth,"S. cerevisiae deletion strains, locus YML124C, strain tub3, stronger effect = lower value",1.01 (inactive)
same,normalized growth,"S. cerevisiae deletion strains, locus YMR078C, strain ctf18, stronger effect = lower value",1 (inactive)
same,normalized growth,"S. cerevisiae deletion strains, locus YMR223W, strain ubp8, stronger effect = lower value",1.01 (inactive)
same,normalized growth,"S. cerevisiae deletion strains, locus YMR263W, strain SAP30, stronger effect = lower value",1.02 (inactive)
same,normalized growth,"S. cerevisiae deletion strains, locus YMR307W, strain GAS1, stronger effect = lower value",1.08 (inactive)
same,normalized growth,"S. cerevisiae deletion strains, locus YNL067W, strain RPL9B, stronger effect = lower value",1.01 (inactive)
same,normalized growth,"S. cerevisiae deletion strains, locus YNL183C, strain NPR1, stronger effect = lower value",0.822 (active)
same,normalized growth,"S. cerevisiae deletion strains, locus YNL233W, strain BNI4, stronger effect = lower value",1.02 (inactive)
same,normalized growth,"S. cerevisiae deletion strains, locus YNL250W, strain rad50, stronger effect = lower value",0.994 (inactive)
same,normalized growth,"S. cerevisiae deletion strains, locus YNL271C, strain bni1, stronger effect = lower value",0.989 (inactive)
same,normalized growth,"S. cerevisiae deletion strains, locus YNL298W, strain CLA4, stronger effect = lower value",1.01 (inactive)
same,normalized growth,"S. cerevisiae deletion strains, locus YNL307C, strain MCK1, stronger effect = lower value",0.993 (inactive)
same,normalized growth,"S. cerevisiae deletion strains, locus YNR052C, strain pop2, stronger effect = lower value",1 (inactive)
same,normalized growth,"S. cerevisiae deletion strains, locus YOL012C, strain htz1",1.68 (inactive)
same,normalized growth,"S. cerevisiae deletion strains, locus YOL147C, strain pex11, stronger effect = lower value",0.999 (inactive)
same,normalized growth,"S. cerevisiae deletion strains, locus YOR061W, strain CKA2, stronger effect = lower value",1.01 (inactive)
same,normalized growth,"S. cerevisiae deletion strains, locus YOR069W, strain VPS5, stronger effect = lower value",1.01 (inactive)
same,normalized growth,"S. cerevisiae deletion strains, locus YOR136W, strain idh2, stronger effect = lower value",1.01 (inactive)
same,normalized growth,"S. cerevisiae deletion strains, locus YOR144C, strain elg1, stronger effect = lower value",0.994 (inactive)
same,normalized growth,"S. cerevisiae deletion strains, locus YOR184W, strain ser1, stronger effect = lower value",1.01 (inactive)
same,normalized growth,"S. cerevisiae deletion strains, locus YOR231W, strain MKK1, stronger effect = lower value",0.884 (inactive)
same,normalized growth,"S. cerevisiae deletion strains, locus YOR316C, strain cot1, stronger effect = lower value",1.01 (inactive)
same,normalized growth,"S. cerevisiae deletion strains, locus YPL055C, strain LGE1, stronger effect = lower value",1.04 (inactive)
same,normalized growth,"S. cerevisiae deletion strains, locus YPL241C, strain CIN2, stronger effect = lower value",0.999 (inactive)
same,normalized growth,"S. cerevisiae deletion strains, locus YPL256C, strain CLN2, stronger effect = lower value",0.838 (inactive)
same,normalized growth,"S. cerevisiae deletion strains, locus YPR119W, strain clb2, stronger effect = lower value",0.995 (inactive)
same,normalized growth,"S. cerevisiae deletion strains, locus YPR141C, strain kar3, stronger effect = lower value",0.968 (inactive)
same,normalized growth,"S. cerevisiae deletion strains, locus YPR163C, strain tif3, stronger effect = lower value",0.998 (inactive)
same,normalized growth,"S. cerevisiae deletion strains, locus YPR167C, strain met16, stronger effect = lower value",1.02 (inactive)
same,normalized growth,"S. cerevisiae deletion strains, strain wtn01, stronger effect = lower value",1.01 (inactive)
same,normalized growth,"S. cerevisiae strains, strain wild type, stronger effect = lower value",1.01 (inactive)
